# Experimental data reported in ChEMBL document CHEMBL3988442, “University of Dundee, Small-Polar-MMV Screening Library” (2021).
# About 13,000 (27%) of roughly 48,000 compounds showed an effect of 50% or more. The list shows a part of the results.
# System: Wolbachia pipientis
# Test: Anti-Wolbachia Cell-Based Screen
# Assay type: functional
# Design: scale not given: in the data most compounds retested in dose-response had high values
# Details: 5 µM
row,SMILES,Percent Effect [%]
1,Cc1nn(C)c(C)c1CN(CCO)C(=O)C1COc2ccccc2C1 (stereo not drawn),-4.476
2,Fc1cccnc1Oc1cc(F)c(CN2CCCC2)c(F)c1,105.5
3,Cc1nc(CN2CCC(NS(C)(=O)=O)CC2)co1,-13.72
4,Cc1ccc(N2CCCC(NCc3cc(C)on3)C2)nn1 (stereo not drawn),114.3
5,O=C(O)C(F)(F)F.O=C(O)C(F)(F)F.O=C1CCC2(CCN(Cc3ccc(F)cc3)CC2)N1CCN1CCCC1,100.3
6,Cc1ccc(C(=O)NCCNCC2CNc3ccnn3C2)cc1F (stereo not drawn),-3.46
7,O=C(C1CC(F)(F)C1)N1CC[C@H]2OCC[C@@]2(COCC2CC2)C1,-8.729
8,O=C(CS(=O)(=O)CC1CCCCC1)NC1CCCCNC1=O (stereo not drawn),-2.84
9,CC(c1ncc(-c2ccccc2)o1)N1CCN(C(=O)C(C)(C)C)CC1 (stereo not drawn),102.5
10,O=C(C[C@H]1[C@H]2CN(Cc3ccsc3)C[C@@H]12)N1CCCC1.O=C(O)C(F)(F)F,-30.77
11,Cc1nnc(C(C)N2CCN(Cc3ccc4c(c3)OCO4)CC2)o1 (stereo not drawn),12.94
12,O=c1c2cnc(N3CCCC3)nc2ccn1-c1cccc(F)c1,-1.705
13,Cc1cccc(C(C(=O)NCC2(O)CCCCC2)N(C)C)c1 (stereo not drawn),-2.512
14,COc1cc(N2CCCn3cnc(COCCO)c3C2)ncn1,-11.76
15,Cc1noc(C2CCCN(C(=O)c3cncc(Br)c3)C2)n1 (stereo not drawn),-3.695
16,COC(=O)CC1CCCCN1CC(=O)Nc1ccc(F)cc1Cl (stereo not drawn),107.7
17,Cc1cc(-c2nn(C)c(Cl)c2CN2CCOCC2CC(N)=O)no1 (stereo not drawn),-10.25
18,CCn1nc(C)c2ccn(CC(=O)NCCN3CCCCC3)c(=O)c21,109.9
19,CCOC(=O)C1CCN(c2nccc(-n3nc(C)cc3C)n2)CC1,112.2
20,COCc1csc(NC(=O)N2CCC(Cc3cnn(C)c3)C2)n1 (stereo not drawn),102.3
21,CCN(CC)[C@@H]1CN(Cc2cnn(C)c2)[C@@H]2COC[C@H]12,6.266
22,CC(C)n1cnnc1CN(C)Cc1cnc(-c2ccco2)nc1,-3.944

row,SMILES,Percent Effect [%]
1,CCCS(=O)(=O)N1CCN(c2ccnc(N3CCCCC3)n2)CC1,-4.762
2,Cc1ccc(=O)n(Cc2csc(N(C)C3CC3)n2)n1,2.512
3,CC(C)n1ccc(C(=O)N2CCCC(n3cncn3)C2)n1 (stereo not drawn),105.9
4,COc1ccc(CN2CC[C@H]3[C@H]2CC(=O)N3Cc2cccc(C)n2)cc1.O=C(O)C(F)(F)F.O=C(O)C(F)(F)F,96.36
5,Cc1cc(C(=O)NCCN2CCCc3ccccc32)[nH]n1,-6.772
6,CS(=O)(=O)N1C[C@@H]2CCN(C(=O)c3cscn3)[C@@H]2C1,118.3
7,O=C(c1ccc(C2CCCO2)s1)N1Cc2ccccc2C1 (stereo not drawn),-6.563
8,O=C(CN1C(=O)c2ccccc2CS1(=O)=O)c1ccccc1,-5.153
9,Cc1oncc1C(=O)N1CC[C@H]2[C@@H]1CCC(=O)N2CC1CC1,108
10,COc1ccc(-c2nc(C3CCNCC3)cc3c2ncn3C)cc1.Cl.Cl,-43.66
11,CCS(=O)(=O)N1CCCC2(CCCC(=O)N2C)C1 (stereo not drawn),-13.94
12,CN1CCCN(c2nccc(-c3c[nH]nc3-c3ccncc3)n2)CC1,94.49
13,CCN(Cc1cccc(F)c1)Cn1nc(C)c2c(C)onc2c1=O,123.6
14,Cc1cc(C)c2ncn(CC(C)(C)CO)c(=O)c2c1,2.019
15,O=C(NC1CCCNC1=O)c1ccc2nc(-c3ccc(F)cc3)cn2c1 (stereo not drawn),-16.52
16,COc1ccc(CN2CCCn3cnc(COCC4CC4)c3C2)cc1.O=C(O)C(F)(F)F,-1.756
17,COCCN(CCOC)C(=O)c1sc(C)nc1C,-9.667
18,CCc1nc(NC(=O)NCCc2cscn2)nn1C,-7.78
19,CC1CCN(S(=O)(=O)c2cccn(CC(=O)NC3CCCC3)c2=O)CC1,-17.34
20,CCN1C(=O)CC[C@]12CC[C@@H](NC(=O)NCc1cccnc1)CC2.O=C(O)C(F)(F)F,126.1
21,COc1cccc2c1ccn2CCC(=O)NCCCC(=O)O,22.13
22,CC(CCN1CCOCC1)NC(=O)c1cccc(C(F)(F)F)c1F (stereo not drawn),-6.149

row,SMILES,Percent Effect [%]
1,COc1ccc(N2CCC(N3CCOC(C(F)(F)F)C3)CC2)cc1 (stereo not drawn),26.01
2,CN1CCCc2cc(CNC(=O)c3ccc(NC4CC4)nc3)ccc21,-0.6873
3,O=C1CC(NCc2ccncc2)CN1Cc1cccc(F)c1 (stereo not drawn),-21.37
4,COc1cccc(C(=O)N(C)C(C)c2c(C)n[nH]c2C)c1OC (stereo not drawn),-15.68
5,COc1ccc(F)c(CNC2CCCc3nc(N(C)C)ncc32)c1 (stereo not drawn),96.62
6,Cc1nc(CN2C(=O)CC[C@@H]3[C@H]2CCN3C2CCOCC2)cs1.O=C(O)C(F)(F)F,88.53
7,COCCN1CCN(c2nc(O)cc(Cc3ccccc3F)n2)CC1,126.9
8,CCn1nc(C(=O)N2CCCC2c2noc(C)n2)ccc1=O (stereo not drawn),2.469
9,COCCN1CCCC1c1nccnc1Nc1nc(C)cs1 (stereo not drawn),-1.129
10,Cc1[nH]c2c(F)cccc2c1CC(=O)N1CCC(NS(C)(=O)=O)CC1,3.004
11,CC/C=C(/C)C(=O)N1CSCC1C(=O)N(C)CCc1ccncc1 (stereo not drawn),-7.241
12,c1cnn(C2CN(c3nc(-c4ccncc4)nc4c3CCC4)C2)c1,-0.2642
13,FC(F)(F)CCN(Cc1ccon1)C1CCCC1,5.052
14,Cc1nnc(CN2CCCCC2c2nc(-c3ccccc3)no2)s1 (stereo not drawn),-13.6
15,O=C(c1ccc(-c2nc[nH]n2)cc1)N1CCOC(C(F)(F)F)C1 (stereo not drawn),16.44
16,CCn1nc(CC(C)C)cc1C(=O)N1CC(c2ccncc2)C1,2.203
17,Cc1cnn(CC2CN(Cc3nc4ccccc4nc3C)CCO2)c1 (stereo not drawn),-8.261
18,CCN(CCC(F)(F)F)S(=O)(=O)c1cccc(F)c1C#N,-15.21
19,Cc1cc(NC(=O)CN2CCn3c(C)nnc3C2)no1,3.854
20,CNC(=O)C(C)(C)NC(=O)c1cc(OCC2CCC2)cc(C(=O)OC)c1,-3.572
21,Cc1cc(C2CCCN2C(=O)c2ccc(OCC(N)=O)cc2)no1 (stereo not drawn),5.942
22,O=C(O)C(F)(F)F.c1cnc(N2CCO[C@H]3[C@H](OCC4CC4)CC[C@@H]32)nc1,118.2

row,SMILES,Percent Effect [%]
1,CC(C)Sc1nnnn1C1CCCC1,-35.1
2,CCCn1cnnc1CNC(=O)C1COc2c(cccc2OC)C1 (stereo not drawn),-10.56
3,CCN1CCN(C(=O)C2CCCc3[nH]ncc32)CC1 (stereo not drawn),-17.44
4,COCCC(=O)N1CCC(c2cc(O)n(C)n2)C1 (stereo not drawn),94.23
5,CSc1[nH]nc(NC(=O)c2cccs2)c1C#N,125.8
6,COC1CCCN(CCCc2cn[nH]c2)C1 (stereo not drawn),-27.42
7,CC(C)(C)c1oc(C(N)=O)cc1CN1CCOC(C(F)(F)F)C1 (stereo not drawn),-3.878
8,c1ccc(CCN2CCCC(Cn3ccnc3)C2)cc1 (stereo not drawn),-0.01768
9,Cc1cccnc1C(=O)N1CCC(Cc2cnc3[nH]ccc3c2)CC1,75.79
10,CN1CCN(Cc2cccnc2)C2(CCN(C3CCOCC3)C2)C1=O.O=C(O)C(F)(F)F.O=C(O)C(F)(F)F.O=C(O)C(F)(F)F (stereo not drawn),4.033
11,Cc1cccc(-n2c(C)cc(C(=O)N3CCn4c(C)nnc4C3)c2C)c1,1.537
12,Cc1ccc(CNC2CCCc3c2cnn3Cc2ccccc2)s1.Cl (stereo not drawn),8.556
13,CCC(C)Oc1cc(C(=O)Nc2nccs2)ccn1 (stereo not drawn),-12.97
14,Cc1cnn(CC(C)NCc2csc(-c3ccsc3)n2)c1 (stereo not drawn),2.803
15,COc1cccn(C(C)C(=O)NC2CCCC2)c1=O (stereo not drawn),10.4
16,Cn1cc(C(=O)N2CCCC(Cc3cccc4ncccc34)C2)cn1 (stereo not drawn),153.9
17,CC(C)n1cc(CN2CCCN(C(=O)C3CCCN3C)CC2)cn1 (stereo not drawn),115.6
18,Cc1ccccc1CS(=O)(=O)CC(=O)N(C)Cc1ccccc1F,-29.58
19,Cc1cccc(OC2CCN(c3nccnc3C#N)CC2)n1,4.563
20,CCn1cc(CN2CCC(CN3CCCCC3)CC2)cc1C#N,-0.8018
21,Cn1cc(CCNCC2CNc3ccnn3C2)cn1 (stereo not drawn),-8.259
22,COC(=O)CCC(=O)N1CCC2(CN(Cc3ccc(Cl)cc3)C2)C1,100.4
